Assay outcomes: PubChem, National Center for Advancing Translational Sciences (NCATS)
Sampled rows, rich in hits. Any-hit rate of the full collection: about 4.7%.
TRHR PAM – TRH receptor (human) allosteric enhancement; P34981; enhancement, % at 2 µM; 360,000 compounds, 0.66% hits; TRHR cells, fluo-8 calcium fluorescence, EC20 TRH enhancement; in the data active = enhancement above about 30%
Target sequence (P34981 whole entry, looked up): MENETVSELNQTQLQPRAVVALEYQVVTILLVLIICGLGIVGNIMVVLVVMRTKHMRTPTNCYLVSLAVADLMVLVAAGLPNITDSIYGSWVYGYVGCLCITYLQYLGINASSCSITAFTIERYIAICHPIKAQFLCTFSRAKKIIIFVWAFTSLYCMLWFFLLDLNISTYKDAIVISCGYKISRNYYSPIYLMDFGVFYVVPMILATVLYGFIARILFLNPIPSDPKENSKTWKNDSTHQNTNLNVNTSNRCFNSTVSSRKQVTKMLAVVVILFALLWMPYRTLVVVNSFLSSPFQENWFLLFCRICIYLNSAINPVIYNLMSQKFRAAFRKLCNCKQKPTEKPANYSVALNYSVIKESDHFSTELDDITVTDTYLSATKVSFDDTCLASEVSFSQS
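TRHR-expressing cells loaded with fluo-8 calcium dye were read kinetically (ex 480/em 530) during compound addition, then stimulated with an EC20 of TRH (10 nM final). Enhancement of the Gq-mediated intracellular calcium response was scored.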
D1 agonist – activates the human D1 dopamine receptor; AID 504660; P21728; activation, % at 2 µM; 360,000 compounds, 1% hits; HEK293 T-REx D1 cells, calcium flux, agonist mode
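Tetracycline-induced HEK293 TREx D1 cells, force-coupled to calcium signalling, were dye-loaded with a no-wash calcium kit. Compound was pin-added after a 10 s baseline. Fluorescence was read kinetically at 1 cycle/s for 180 s, with calcium rises flagged as agonism.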
D1 potentiator – human D1 dopamine receptor positive modulation; HEK293 TREx D1 cells, calcium flux, dopamine EC20 potentiation; potentiation, % at 10 µM; 360,000 compounds, 0.036% hits; P21728; in the data active = potentiation above about 30%
TRHR agonist – activates the human TRH receptor | P34981 | 360,000 compounds, 0.18% hits | activation, % at 2 µM | TRHR cells, calcium flux fluo-8, FDSS agonist mode
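TRHR-expressing cells, plated overnight in medium with 10% serum, were loaded with fluo-8 calcium dye at room temperature. After a 10 s baseline, library compound was pin-added and calcium release was recorded kinetically (ex 480/em 530) as agonist response.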
D1 antagonist – blocks dopamine activation of the human D1 receptor; HEK293 TREx D1 cells, calcium flux, dopamine EC80; stronger effect = lower value; 360,000 compounds, 3.2% hits; activity change, negative = inhibition, % at 10 µM; in the data active = activity change below about -30%
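Allosteric or orthosteric antagonism assessed as attenuation of the calcium response to EC80 dopamine, added 180 s after compound, in induced HEK293 Trex D1 cells loaded with no-wash calcium dye.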
Hits are given with their value. Cut-off read from the data, not from the text of the source, unless noted: active = activation above about 30%; inactive = the rest.

O=C(COc1ccc2ccccc2c1Br)Nc1cccnc1 was read as TRHR PAM inactive, D1 agonist inactive, D1 potentiator inactive, TRHR agonist inactive and D1 antagonist -42.
`COc1ccc(Cl)cc1NC(=O)NCCc1c(C)nn(C)c1C` gave TRHR PAM inactive, D1 agonist inactive, D1 potentiator inactive, TRHR agonist inactive and D1 antagonist inactive.
Screening Cc1c(C(=O)NCc2ccccc2F)oc2ccccc12 returned TRHR PAM inactive, D1 agonist inactive, D1 potentiator inactive, TRHR agonist inactive and D1 antagonist inactive.
Screening COc1ccc(C)cc1NC(=O)c1cc2c(s1)-c1ccccc1SC2 returned TRHR PAM inactive, D1 agonist inactive, D1 potentiator inactive, TRHR agonist inactive and D1 antagonist -32.
`CCOc1cc(CNCc2cccnc2)ccc1OCC(=O)NC(C)(C)C` gave TRHR PAM 36.4, D1 agonist inactive, D1 potentiator inactive, TRHR agonist inactive and D1 antagonist inactive.
Fc1ccc(-n2cc(CNCCc3ccccn3)c(-c3ccccc3Cl)n2)cc1 was read as TRHR PAM inactive, D1 agonist 34, D1 potentiator inactive, TRHR agonist inactive and D1 antagonist inactive.
`COc1ccc(CCNC(=O)Cn2c(=O)c3cccn3c3ccccc32)cc1OC` gave TRHR PAM inactive, D1 agonist inactive, D1 potentiator inactive, TRHR agonist inactive and D1 antagonist inactive.
`Cc1ccc2c(c1)c(=O)c(C(=O)c1ccncc1)cn2CC(=O)Nc1c(C)cccc1C` gave TRHR PAM inactive, D1 agonist inactive, D1 potentiator inactive, TRHR agonist inactive and D1 antagonist inactive.
Screening COc1ccc(-c2noc(CN(C)C3CCOCC3)n2)cc1 returned TRHR PAM 31.6, D1 agonist inactive, D1 potentiator inactive, TRHR agonist inactive and D1 antagonist inactive.
Screening O=C(Nc1cc(Cl)cc(Cl)c1)C1CCC(=O)N1Cc1ccccc1Cl (stereo unspecified) returned TRHR PAM 40, D1 agonist inactive, D1 potentiator inactive, TRHR agonist inactive and D1 antagonist inactive.
For CS(=O)(=O)N(CC(=O)N1CCc2ccccc2C1)c1cccc([N+](=O)[O-])c1 the results were TRHR PAM 32, D1 agonist inactive, D1 potentiator inactive, TRHR agonist inactive and D1 antagonist -78.
For COc1ccc(-c2nc(SCC(=O)Nc3ccc4c(c3)OCCO4)c(-c3ccc(F)cc3)[nH]2)cc1OC the results were TRHR PAM inactive, D1 agonist inactive, D1 potentiator inactive, TRHR agonist inactive and D1 antagonist inactive.
For COc1ccc(C(=O)C2CCCN(Cc3c(F)ccc(F)c3F)C2)c(OC)c1 (stereo unspecified) the results were TRHR PAM inactive, D1 agonist inactive, D1 potentiator inactive, TRHR agonist inactive and D1 antagonist inactive.
For CCN1CCc2nc3sc(C(=O)c4ccc(F)cc4)c(N)c3cc2C1 the results were TRHR PAM inactive, D1 agonist 30.3, D1 potentiator inactive, TRHR agonist inactive and D1 antagonist inactive.
CC1=C(C(=O)N2CCCCC2)C2(CCC(C)CC2)OC1=O (stereo unspecified) was read as TRHR PAM inactive, D1 agonist inactive, D1 potentiator inactive, TRHR agonist inactive and D1 antagonist inactive.
Screening Cc1ccc(C)c(N2CCN(C(=O)c3cc(S(=O)(=O)N4CCCCCC4)cn3C)CC2)c1 returned TRHR PAM inactive, D1 agonist inactive, D1 potentiator inactive, TRHR agonist inactive and D1 antagonist inactive.
Screening Cc1nc2sc(C(c3ccco3)N3CC(C)OC(C)C3)c(O)n2n1 (stereo unspecified) returned TRHR PAM 31, D1 agonist inactive, D1 potentiator inactive, TRHR agonist inactive and D1 antagonist inactive.
For CCOc1nc(Nc2cc(Cl)ccc2OC)nc(OCC)n1 the results were TRHR PAM inactive, D1 agonist inactive, D1 potentiator inactive, TRHR agonist inactive and D1 antagonist inactive.
For N#C/C(=C(/O)CN1C(=O)c2ccccc2C1=O)c1nc2ccccc2[nH]1 the results were TRHR PAM inactive, D1 agonist inactive, D1 potentiator inactive, TRHR agonist inactive and D1 antagonist inactive.
`Cc1ccc(C(=O)NCCCNc2ccccc2[N+](=O)[O-])cc1` gave TRHR PAM inactive, D1 agonist inactive, D1 potentiator inactive, TRHR agonist inactive and D1 antagonist -43.9.
`CCc1ccc(NC(=O)c2ccc(F)c(S(=O)(=O)N3CCN(c4ccc(OC)cc4)CC3)c2)cc1` gave TRHR PAM inactive, D1 agonist inactive, D1 potentiator inactive, TRHR agonist inactive and D1 antagonist -45.
